# PubChem BioAssay AID588413 (Sanford-Burnham Center for Chemical Genomics, 2011)
# The campaign covered roughly 340,000 compounds. About 2,500 (0.74%) were called active. This is one part of a sample in which actives are shown more often than they occur. A number with no mark means an inactive call.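 Rule for the calls: active = inhibition above about 55% (limit read from the data); inactive = the rest.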
# Test: Gli-Sufu pathway antagonists, primary screen, luciferase luminescence, Sufu-KO-LIGHT cells, uHTS (AID 588413);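 note: 0% = DMSO-treated cells and 100% = wells with medium but no cells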
# Details: Sufu-KO-LIGHT fibroblasts, Gli luciferase reporter luminescence; at 5 µM; stronger effect = higher value
row,Compound,inhibition
1,CC(NC(=O)C1CCC(CNc2c(N3CCOCC3)c(=O)c2=O)CC1)c1ccccc1 (centres undefined),-5.64%
2,CCc1ccc(C2C(C#N)=C(N)N(N(C)C)C3=C2C(=O)CCC3)s1 (centres undefined),-0.42%
3,CC(=O)N1c2ccc(S(=O)(=O)N3CCCC(C(=O)Nc4cccc(Cl)c4)C3)cc2CC1C (centres undefined),-0.91%
4,CC1=NNC(=O)C1CCC(=O)N/N=C(\C)c1ccc(Cl)cc1 (centres undefined),3.52%
5,COC(=O)C1CC2=C(CC(C)(C)CC2=O)N(c2ccccc2)C1=O (centres undefined),4.81%
6,CCOc1ccc(NC(=O)N(CC(C)C)CC(C)C)cc1,-3.25%
7,Cc1ccc(-n2c(SCC(=O)N/N=C/C=C/c3ccccc3[N+](=O)[O-])nc3ccccc3c2=O)cc1,14.2%
8,COc1ccc(OC)c(Cc2nnc(CCC(=O)NC3CCCC3)o2)c1,-18.7%
9,COC(=O)c1cc(=O)n(-c2c(Cl)cc(C(F)(F)F)cc2Cl)[nH]1,5.78%
10,C[C@@H]1CN([C@@H](C)CO)C(=O)c2cc(NC(=O)C3CC3)ccc2O[C@H]1CN(C)C,-16%
11,C/C(CC(=O)N1CCN(C=O)CC1)=N\NC(=O)c1ccc(Br)cc1,3.23%
12,O=c1c2cc([N+](=O)[O-])ccc2nc2n1CCC2,-23.1%
13,COc1ccc(Cl)cc1S(=O)(=O)N1CCN(CC(=O)C(C)(C)C)CC1,-2.82%
14,COCC(=O)Nc1ccc(Br)cc1,-3.01%
15,COc1ccc(OC)c(/C=N/NC(=O)c2ccc[n+](CC(=O)c3ccccc3)c2)c1,91.4% (active)
16,COc1ccc(NC(=O)NNC(=O)COc2cc(C)c(Cl)c(C)c2)c(OC)c1,-3.14%
17,CC(=O)Nc1cccc(OCC(=O)/C=C2\N(C)c3ccccc3C2(C)C)c1,56.5% (active)
18,CCOC(=O)C1(CCOC)CCN(Cc2cc3ccccc3s2)CC1,-4.84%
19,CCOc1cccc(/C=N/NC(=S)NCCN2CCOCC2)c1O,81.1% (active)
20,CCCCNC(=O)C1CCC(CNS(=O)(=O)c2ccc(NC(C)=O)cc2)CC1 (centres undefined),-6.13%
21,COc1ccc(-c2cn3ccc(C)cc3n2)cc1,-72%
22,CCOc1ccc2nc(N(CCCN(C)C)C(=O)c3ccc(C(=O)c4ccccc4)cc3)sc2c1,65.2% (active)
23,COc1ccccc1/C=C/CN1CCC(CO)(Cc2ccccc2)CC1,65.4% (active)
24,COC(=O)c1cccc(NC(=O)c2cccc(N3C(=O)CCC3=O)c2)c1,8.09%

row,Compound,inhibition
1,NC(=O)C1(Nc2ccccc2Cl)CCCC1,4.9%
2,c1ccc(C(c2ccccc2)N2CCN(Cc3nnnn3C3CCCCC3)CC2)cc1,-7.75%
3,COc1ccccc1-c1nnc2n1N=C(c1ccc(OC(F)F)c(OCC3CC3)c1)CS2,23.1%
4,Nc1nc(SCC(=O)Nc2ccc(Cl)c([N+](=O)[O-])c2)n[nH]1,-5.39%
5,Nc1ccc(N=Nc2ccccc2Cl)c(N)n1,-22.2%
6,CCCn1cc(S(=O)(=O)c2ccc(C)cc2)c(=O)c2cc(OCC)ccc21,32.4%
7,Cn1c(CCN2CCCC2)nc2cc(NS(=O)(=O)c3ccccc3)ccc21,12.8%
8,O=C(OCC(=O)N1CCc2ccccc21)C1CCCN1S(=O)(=O)c1ccc(Cl)cc1 (centres undefined),-11.8%
9,Cn1c(=O)[nH]c2c(c(C(=O)O)nn2C)c1=O,-2.41%
10,CCOc1ccc(S(=O)(=O)NCc2ccc3c(c2)OCO3)cc1C,-7.28%
11,CCOC(=O)c1ccc(NC(=O)Cn2cnc3cc(C)c(C)cc32)cc1,65% (active)
12,COc1cc(-c2nc(S(=O)(=O)c3ccc(Cl)cc3)c(N(C)C)o2)cc(OC)c1OC,7.51%
13,Cc1cc(C)n(-c2c(F)c(F)c(COC(=O)c3ccccc3)c(F)c2F)n1,6.99%
14,Cc1nn(C)c(C)c1S(=O)(=O)N1CCC(CO)(Cc2ccc(Cl)cc2)CC1,8.21%
15,COc1ccc(NC(=O)CNC(=O)Cn2ccc3ccccc3c2=O)c(OC)c1,-0.61%
16,O=C(NCCS(=O)(=O)NCc1ccc(Cl)cc1)c1ccccc1,-12.9%
17,Fc1ccc2[nH]c3c(N4CCN(Cc5ccc6c(c5)OCO6)CC4)ncnc3c2c1,-4.16%
18,COc1ccc(C(=O)NC2CC(C)(C)Cc3c2cnn3-c2ccccc2)c(OC)c1 (centres undefined),14%
19,COc1ccc2c(c1)CCNC2Cc1ccc(OC)c(O)c1 (centres undefined),7.38%
20,CN(CC(=O)Nc1cccc(F)c1)C(=O)C1=COCCO1,-13.3%
21,O=S(=O)(Nc1ccc2nc(N3CCOCC3)sc2c1)c1ccccc1,-64.9%
22,CCCC1=Nc2cc(C(=O)NCc3ccco3)ccc2Sc2ccccc21,65.9% (active)
23,COC(=O)c1ccc(NCc2cc(O)ccc2O)cc1,3.08%
24,CN(C)c1cc[n+](Cc2ccccc2)cc1,55.3% (active)

row,Compound,inhibition
1,O=C(COc1cccc(Cl)c1)NCc1ccccc1,5.34%
2,CN1CCN(C(=O)/C(=C\c2ccc3c(c2)OCO3)NC(=O)c2cccs2)CC1,-0.95%
3,CC(=O)c1ccc(NC(=O)Cn2c(=O)oc3ccccc32)cc1,11.6%
4,Cc1cccc2nc(CSc3nc4[nH]ncc4c(=O)n3-c3cccc(Cl)c3)cc(=O)n12,67.7% (active)
5,NC1=NC(=O)C(Cc2cccc(Cl)c2Cl)S1 (centres undefined),-27.7%
6,COc1ccccc1N1CCN(C(=O)c2cc(=O)c3cc(C)ccc3o2)CC1,7.53%
7,CCc1nc2sc3c(Cl)ncnc3c2c2c1CCCC2,-1.03%
8,Cc1ccc(N=Cc2c(O)n(-c3nccs3)c(=O)c3ccccc23)c(C)c1,-4.34%
9,O=C1Nc2ccc(Br)cc2/C1=N/N=C/C1=C(N2CCOCC2)C(=C\c2ccccc2)/CC1,20.5%
10,c1ccc(Cc2cc[n+](Cc3ccccc3)cc2)cc1,20.7%
11,O=C(NC1CCc2ccccc21)C12CN(Cc3ccccc3)CC1C(c1cccc([N+](=O)[O-])c1)=NO2 (centres undefined),6.88%
12,COc1ccc(OC)c(/C=N/NC(=O)CSc2nnc(C)n2-c2ccccc2)c1,-2.67%
13,Brc1c(CSc2nncc3ccccc23)nc2ccccn12,65% (active)
14,O=C(O)CCCCCCCCc1cn(CN2C(=O)c3ccccc3C2=O)nn1,-12.6%
15,CC[n+]1c(C)n(-c2ccccc2)c2ccc(NC(C)=O)cc21,76.3% (active)
16,CCOC(=O)c1c(C)nn(-c2ncccc2NC(=O)CCC(=O)O)c1C,1.77%
17,COc1ccc(-n2c(Cc3cccn3C)nnc2SCC(=O)Nc2cc(C)cc(C)c2)cc1,0.63%
18,CCc1nnc(NC(=O)CCN(c2ccc(C)cc2)S(=O)(=O)c2ccccc2)s1,-7.2%
19,CCc1ccc(C2C(C#N)=C(N)N(N3CCOCC3)C3=C2C(=O)CC(C)(C)C3)s1 (centres undefined),96.7% (active)
20,COC(=O)CNC(=O)c1cc(-c2ccncc2)nc2ccccc12,-8.23%
21,Cc1ccccc1NC(=O)Cn1cc(C(=O)C2CC2)c2ccccc21,-3.91%
22,CCCOc1ccc(Cc2c(Cl)nc(SC)nc2NC)cc1,57.3% (active)
23,C=CCOc1nc2c(c(=O)n(C)c(=O)n2C)n1Cc1ccc(Cl)cc1Cl,62% (active)
24,O=c1c2ccccc2nc2n1C(CSCc1cccc(C(F)(F)F)c1)CS2 (centres undefined),65.9% (active)

row,Compound,inhibition
1,COc1cc(Cl)c(C)cc1NC(=O)CN1CCCCCC1,40.6%
2,Cc1ccc(-n2c(O)c(C=Nc3ccc(S(=O)(=O)Nc4ncccn4)cc3)c3ccccc3c2=O)cc1C,-0.18%
3,O=C(CCN1CCCO1)N1CCCC(N2CCN(c3cccc(C(F)(F)F)c3)CC2)C1 (centres undefined),8.15%
4,N=C1C(c2nc3ccccc3s2)=C(O)CN1NC(=O)c1ccc([N+](=O)[O-])cc1,-3.9%
5,C=CCOC(=O)C1=C[C@H](c2ccc(Br)cc2)C[C@H](OCCCCO)O1,-1%
6,NC(=O)C1CCN(C(=O)c2cc(S(=O)(=O)N3CCN(c4ccccc4)CC3)ccc2Cl)CC1,3.01%
7,Cc1ccc(S(=O)(=O)NCCC(=O)NC2CCN(Cc3ccccc3)CC2)cc1,3.57%
8,Cc1cc(C)c(C)c(S(=O)(=O)Nc2cccnc2)c1C,1.03%
9,Cc1ccc(Cl)cc1-c1ccc(/C=N/n2cnnc2)o1,20.2%
10,CN1C(CC(=O)Nc2ccc(Br)cc2)c2ccccc2CC1(C)C (centres undefined),75.8% (active)
11,CC[n+]1cc(C)ccc1/C=C/c1ccc(N(C)C)cc1,81.8% (active)
12,CNCC(O)c1ccc(O)c(O)c1 (centres undefined),-2.95%
13,Cc1ccc(CNC(=O)CCN2C(=O)[C@@H]3Cc4ccccc4CN3C2=O)cc1,-9.51%
14,CCN1/C(=C/c2ccc3ccc(C)cc3[n+]2CC)Sc2ccccc21,79.4% (active)
15,CC(C)(C)OC(=O)N(Cc1ccccc1)Cc1ccc(OCc2cccc(NC(=O)c3ccccc3)c2)cc1,1.99%
16,C[C@]1(C(=O)NCCc2c[nH]c3ccccc23)C=C[C@@H](Cc2ccccc2)N1C(=O)c1ccccc1,6.62%
17,Cn1ccsc1=NC(=O)c1cc(S(=O)(=O)N2CCOCC2)ccc1Cl,-4.66%
18,COc1ccc(CCNC(=O)C(=O)NCC2CCCN2S(=O)(=O)c2cccs2)cc1OC (centres undefined),6.8%
19,Clc1ccc(C[n+]2cc(-c3ccccc3)n3c2CCC3)cc1,49.7%
20,COc1ccccc1N(CC(=O)Nc1ccccc1C(=O)N1CCCC1)S(C)(=O)=O,-5.37%
21,COc1ccc(CCNc2ncnc3c2nnn3Cc2ccccc2)cc1,4.12%
22,CCOc1ccc(/C=N/NC(=O)CSc2ccccn2)cc1O,4.66%
